# PMC7862700, “An all-to-all approach to the identification of sequence-specific readers for epigenetic DNA modifications on cytosine”
# Key:
# Assay in all cases: DAPPL (digital affinity profiling via proximity ligation, sequencing); 10 mM Tris-HCl pH 7.5, 50 mM NaCl, 1 mM DTT, 4% glycerol, room temperature, 30 min; GST-TFs on glutathione beads, 16-mer random dsDNA library, 0.1% formaldehyde crosslink after washing; high values mean tight binding
# FEV = molecular target: T1, FEV (Homo sapiens, UniProt Q99581 1-238); conditions: protein: recombinant; tags: N-terminal GST; dsDNA, one strand shown
# T1 sequence: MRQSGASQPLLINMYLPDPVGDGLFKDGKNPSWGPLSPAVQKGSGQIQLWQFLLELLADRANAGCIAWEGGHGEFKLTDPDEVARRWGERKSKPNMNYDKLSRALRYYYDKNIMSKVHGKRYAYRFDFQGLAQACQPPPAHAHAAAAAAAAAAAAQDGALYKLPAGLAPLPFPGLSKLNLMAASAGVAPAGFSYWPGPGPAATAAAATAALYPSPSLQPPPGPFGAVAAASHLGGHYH
# In short: (§1)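 Human transcription factors fused to GST were expressed in yeast, captured on glutathione beads, given DNA barcodes and pooled with a GST-only negative control. Pools were incubated with 200 nmole of a 16-mer random double-stranded DNA library in Tris/NaCl/DTT/glycerol buffer at room temperature for 30 min. They were then washed, crosslinked with 0.1% formaldehyde, proximity-ligated (BsaI/T4 ligase, 1 h, 37 °C), PCR-amplified and sequenced on an Illumina NextSeq500. Binding signal is each 6-mer's read frequency for a factor divided by its frequency for the GST control.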
# ETV5 = ETV5 (Homo sapiens, UniProt P41161 1-510); conditions: protein: recombinant; tags: N-terminal GST; dsDNA, one strand shown
# Sequence of ETV5 (P41161 whole entry): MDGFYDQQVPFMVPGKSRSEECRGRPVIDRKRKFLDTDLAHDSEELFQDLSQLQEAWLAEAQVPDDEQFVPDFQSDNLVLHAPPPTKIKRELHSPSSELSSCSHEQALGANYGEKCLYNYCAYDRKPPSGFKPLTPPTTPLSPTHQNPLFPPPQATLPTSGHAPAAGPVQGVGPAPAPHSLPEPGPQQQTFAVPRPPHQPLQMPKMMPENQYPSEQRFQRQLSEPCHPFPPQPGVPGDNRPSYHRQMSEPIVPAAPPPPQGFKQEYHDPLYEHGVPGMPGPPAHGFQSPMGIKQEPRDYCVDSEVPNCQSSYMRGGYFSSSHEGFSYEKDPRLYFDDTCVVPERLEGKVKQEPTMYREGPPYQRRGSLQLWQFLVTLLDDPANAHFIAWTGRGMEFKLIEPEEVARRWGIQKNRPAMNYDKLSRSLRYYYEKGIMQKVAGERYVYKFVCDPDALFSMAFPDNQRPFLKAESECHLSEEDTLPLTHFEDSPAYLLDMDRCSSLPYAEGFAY
# In short: as §1
# HSF1 = HSF1 (Homo sapiens, UniProt Q00613 1-529); conditions: protein: recombinant; tags: N-terminal GST; chain copies: 3; dsDNA, one strand shown
# Sequence of HSF1 (Q00613 whole entry): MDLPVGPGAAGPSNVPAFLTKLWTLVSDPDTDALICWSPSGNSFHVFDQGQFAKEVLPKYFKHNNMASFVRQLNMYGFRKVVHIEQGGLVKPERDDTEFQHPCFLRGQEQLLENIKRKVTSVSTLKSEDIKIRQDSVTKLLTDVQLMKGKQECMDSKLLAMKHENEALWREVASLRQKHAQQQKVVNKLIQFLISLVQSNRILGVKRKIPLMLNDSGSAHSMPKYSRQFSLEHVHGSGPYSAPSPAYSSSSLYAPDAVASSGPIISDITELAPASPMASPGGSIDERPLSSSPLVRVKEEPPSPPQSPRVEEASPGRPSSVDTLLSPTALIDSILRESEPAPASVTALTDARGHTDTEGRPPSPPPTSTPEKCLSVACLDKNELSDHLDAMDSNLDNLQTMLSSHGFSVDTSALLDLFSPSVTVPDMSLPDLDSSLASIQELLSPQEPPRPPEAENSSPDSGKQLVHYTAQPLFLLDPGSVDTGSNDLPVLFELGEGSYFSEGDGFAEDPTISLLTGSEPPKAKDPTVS
# In short: as §1
# SPIC = molecular target: T2, SPIC (Homo sapiens, UniProt Q8N5J4 1-248); conditions: protein: recombinant; tags: N-terminal GST; dsDNA, one strand shown
# T2 sequence: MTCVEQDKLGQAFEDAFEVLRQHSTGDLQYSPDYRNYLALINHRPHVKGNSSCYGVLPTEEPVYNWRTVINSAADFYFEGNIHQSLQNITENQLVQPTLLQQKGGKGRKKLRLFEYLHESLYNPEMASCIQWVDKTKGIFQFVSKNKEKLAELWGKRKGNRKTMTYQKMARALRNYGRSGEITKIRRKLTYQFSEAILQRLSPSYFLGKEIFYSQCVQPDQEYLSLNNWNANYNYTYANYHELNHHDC
# In short: as §1
# ELF4 = ELF4 (Homo sapiens, UniProt Q99607 1-663); conditions: protein: recombinant; tags: N-terminal GST; dsDNA, one strand shown
# Sequence of ELF4 (Q99607 whole entry): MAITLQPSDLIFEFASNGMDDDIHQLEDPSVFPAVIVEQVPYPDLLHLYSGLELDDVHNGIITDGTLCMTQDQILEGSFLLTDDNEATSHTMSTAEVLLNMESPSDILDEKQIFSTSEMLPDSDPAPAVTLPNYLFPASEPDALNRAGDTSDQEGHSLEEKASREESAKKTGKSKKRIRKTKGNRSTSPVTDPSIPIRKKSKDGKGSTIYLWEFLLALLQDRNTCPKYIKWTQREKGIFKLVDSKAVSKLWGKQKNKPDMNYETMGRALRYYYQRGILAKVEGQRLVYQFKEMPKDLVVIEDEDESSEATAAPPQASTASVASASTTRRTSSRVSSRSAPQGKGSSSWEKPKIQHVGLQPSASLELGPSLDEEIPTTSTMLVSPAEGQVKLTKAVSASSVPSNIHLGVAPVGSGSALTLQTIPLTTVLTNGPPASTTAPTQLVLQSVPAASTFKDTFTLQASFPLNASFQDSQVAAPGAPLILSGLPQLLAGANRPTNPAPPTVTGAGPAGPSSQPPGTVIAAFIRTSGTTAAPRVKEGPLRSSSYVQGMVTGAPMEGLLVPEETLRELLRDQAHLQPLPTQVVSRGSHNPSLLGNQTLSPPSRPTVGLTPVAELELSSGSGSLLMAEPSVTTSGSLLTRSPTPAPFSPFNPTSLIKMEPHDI
# In short: as §1
# ELK4 = molecular target: T3, ELK4 (Homo sapiens, UniProt P28324-2 1-405); conditions: protein: recombinant; tags: N-terminal GST; dsDNA, one strand shown
# T3 sequence: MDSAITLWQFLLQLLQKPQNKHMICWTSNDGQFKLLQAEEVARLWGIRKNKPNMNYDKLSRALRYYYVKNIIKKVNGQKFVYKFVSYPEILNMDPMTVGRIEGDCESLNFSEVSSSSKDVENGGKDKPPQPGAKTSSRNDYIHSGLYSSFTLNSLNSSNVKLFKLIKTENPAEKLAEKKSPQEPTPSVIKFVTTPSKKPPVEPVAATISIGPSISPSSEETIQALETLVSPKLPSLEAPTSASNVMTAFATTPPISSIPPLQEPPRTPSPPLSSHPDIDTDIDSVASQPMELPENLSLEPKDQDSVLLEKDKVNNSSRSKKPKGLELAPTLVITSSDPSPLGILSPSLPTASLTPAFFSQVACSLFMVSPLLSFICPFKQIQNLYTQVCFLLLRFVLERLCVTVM
# In short: as §1
# ETV2 = molecular target: T4, ETV2 (Homo sapiens, UniProt O00321 1-342); conditions: protein: recombinant; tags: N-terminal GST; dsDNA, one strand shown
# T4 sequence: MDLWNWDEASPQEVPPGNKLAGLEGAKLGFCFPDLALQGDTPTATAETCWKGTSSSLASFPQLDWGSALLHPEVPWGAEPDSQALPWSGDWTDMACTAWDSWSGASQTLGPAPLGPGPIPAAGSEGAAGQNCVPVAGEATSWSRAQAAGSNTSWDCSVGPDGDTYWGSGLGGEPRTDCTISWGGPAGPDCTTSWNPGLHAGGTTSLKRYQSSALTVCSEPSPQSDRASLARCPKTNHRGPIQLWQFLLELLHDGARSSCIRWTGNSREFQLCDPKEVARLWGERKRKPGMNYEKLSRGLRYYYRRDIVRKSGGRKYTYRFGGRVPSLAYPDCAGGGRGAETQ
# In short: as §1
# ELF3 = molecular target: T5, ELF3 (Homo sapiens, UniProt P78545 1-371); conditions: protein: recombinant; tags: N-terminal GST; dsDNA, one strand shown
# T5 sequence: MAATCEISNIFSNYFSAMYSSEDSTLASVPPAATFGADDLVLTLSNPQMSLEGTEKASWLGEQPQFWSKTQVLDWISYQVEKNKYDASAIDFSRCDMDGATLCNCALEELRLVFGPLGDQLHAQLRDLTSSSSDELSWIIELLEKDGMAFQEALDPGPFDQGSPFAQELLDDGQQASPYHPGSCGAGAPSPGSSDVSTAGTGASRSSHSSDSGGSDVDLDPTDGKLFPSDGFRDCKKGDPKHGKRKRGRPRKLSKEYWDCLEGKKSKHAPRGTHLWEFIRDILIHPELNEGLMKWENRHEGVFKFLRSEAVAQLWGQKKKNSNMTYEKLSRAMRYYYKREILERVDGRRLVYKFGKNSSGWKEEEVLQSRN
# In short: as §1
# CRX = CRX (Homo sapiens, UniProt O43186 1-299); conditions: protein: recombinant; tags: N-terminal GST; dsDNA, one strand shown
# Sequence of CRX (O43186 whole entry): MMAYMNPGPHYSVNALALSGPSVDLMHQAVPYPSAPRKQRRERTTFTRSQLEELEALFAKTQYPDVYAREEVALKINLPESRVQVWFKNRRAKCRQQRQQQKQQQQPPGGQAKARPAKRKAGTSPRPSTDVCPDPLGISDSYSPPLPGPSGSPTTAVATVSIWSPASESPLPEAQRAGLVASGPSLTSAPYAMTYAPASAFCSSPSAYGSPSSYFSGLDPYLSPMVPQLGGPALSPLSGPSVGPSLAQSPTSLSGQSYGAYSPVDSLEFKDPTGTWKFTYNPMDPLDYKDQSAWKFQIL
# In short: as §1
# ETV1 = ETV1 (Homo sapiens, UniProt P50549 1-477); conditions: protein: recombinant; tags: N-terminal GST; dsDNA, one strand shown
# Sequence of ETV1 (P50549 whole entry): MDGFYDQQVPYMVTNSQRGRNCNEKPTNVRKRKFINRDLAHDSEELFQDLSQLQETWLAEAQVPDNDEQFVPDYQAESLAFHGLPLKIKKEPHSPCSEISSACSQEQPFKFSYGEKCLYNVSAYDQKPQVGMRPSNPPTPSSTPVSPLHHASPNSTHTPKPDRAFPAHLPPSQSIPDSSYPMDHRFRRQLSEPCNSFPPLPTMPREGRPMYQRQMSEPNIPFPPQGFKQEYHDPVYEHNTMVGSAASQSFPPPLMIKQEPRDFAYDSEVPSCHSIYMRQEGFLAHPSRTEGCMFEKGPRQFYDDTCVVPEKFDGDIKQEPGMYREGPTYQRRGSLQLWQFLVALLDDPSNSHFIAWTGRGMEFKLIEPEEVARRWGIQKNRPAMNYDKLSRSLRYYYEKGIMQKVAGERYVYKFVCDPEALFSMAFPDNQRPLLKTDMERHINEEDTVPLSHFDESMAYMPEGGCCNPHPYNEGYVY
# In short: as §1
# ERF = molecular target: T6, ERF (Homo sapiens, UniProt P50548 1-548); conditions: protein: recombinant; tags: N-terminal GST; dsDNA, one strand shown
# T6 sequence: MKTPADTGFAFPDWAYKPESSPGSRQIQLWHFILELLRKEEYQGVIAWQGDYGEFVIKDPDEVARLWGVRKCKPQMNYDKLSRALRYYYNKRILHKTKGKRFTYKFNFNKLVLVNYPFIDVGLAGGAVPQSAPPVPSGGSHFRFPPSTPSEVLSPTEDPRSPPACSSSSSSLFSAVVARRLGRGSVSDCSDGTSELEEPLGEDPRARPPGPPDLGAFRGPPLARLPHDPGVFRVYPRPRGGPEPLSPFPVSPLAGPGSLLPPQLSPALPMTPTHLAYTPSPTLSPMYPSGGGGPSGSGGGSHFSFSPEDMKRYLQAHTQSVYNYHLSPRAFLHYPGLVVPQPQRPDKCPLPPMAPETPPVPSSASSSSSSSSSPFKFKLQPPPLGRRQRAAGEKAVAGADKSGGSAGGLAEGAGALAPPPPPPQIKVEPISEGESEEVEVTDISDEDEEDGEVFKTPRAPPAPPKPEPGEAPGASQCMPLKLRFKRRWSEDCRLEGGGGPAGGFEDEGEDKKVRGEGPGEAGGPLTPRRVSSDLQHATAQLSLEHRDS
# In short: as §1
# ETV3L = molecular target: T7, ETV3L (Homo sapiens, UniProt Q6ZN32 1-361); conditions: protein: recombinant; tags: N-terminal GST; dsDNA, one strand shown
# T7 sequence: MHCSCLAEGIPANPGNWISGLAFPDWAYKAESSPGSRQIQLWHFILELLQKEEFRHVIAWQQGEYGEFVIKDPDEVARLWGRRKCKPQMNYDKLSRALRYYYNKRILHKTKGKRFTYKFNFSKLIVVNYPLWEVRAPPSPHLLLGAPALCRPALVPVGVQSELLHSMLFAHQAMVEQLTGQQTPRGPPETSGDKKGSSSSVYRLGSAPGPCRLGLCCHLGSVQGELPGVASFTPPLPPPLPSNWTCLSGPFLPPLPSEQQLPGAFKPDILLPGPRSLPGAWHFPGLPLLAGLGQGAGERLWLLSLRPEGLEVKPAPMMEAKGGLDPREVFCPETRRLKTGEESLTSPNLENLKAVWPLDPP
# In short: as §1
# ETS2 = molecular target: T8, ETS2 (Homo sapiens, UniProt P15036 1-469); conditions: protein: recombinant; tags: N-terminal GST; dsDNA, one strand shown
# T8 sequence: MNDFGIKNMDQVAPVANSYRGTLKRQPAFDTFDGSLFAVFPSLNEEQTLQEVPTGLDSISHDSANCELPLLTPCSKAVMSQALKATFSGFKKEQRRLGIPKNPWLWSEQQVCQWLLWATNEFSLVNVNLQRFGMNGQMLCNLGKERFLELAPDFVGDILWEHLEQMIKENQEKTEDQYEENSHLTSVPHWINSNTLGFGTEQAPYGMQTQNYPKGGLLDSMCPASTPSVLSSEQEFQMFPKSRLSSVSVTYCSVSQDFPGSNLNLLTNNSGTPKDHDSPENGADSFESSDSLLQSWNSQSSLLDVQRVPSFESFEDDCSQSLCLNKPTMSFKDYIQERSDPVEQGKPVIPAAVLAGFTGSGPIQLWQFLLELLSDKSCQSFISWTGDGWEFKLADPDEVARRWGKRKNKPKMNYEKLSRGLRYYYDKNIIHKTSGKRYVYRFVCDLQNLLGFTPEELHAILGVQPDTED
# In short: as §1
# SPDEF = molecular target: T9, SPDEF (Homo sapiens, UniProt O95238 1-335); conditions: protein: recombinant; tags: N-terminal GST; dsDNA, one strand shown
# T9 sequence: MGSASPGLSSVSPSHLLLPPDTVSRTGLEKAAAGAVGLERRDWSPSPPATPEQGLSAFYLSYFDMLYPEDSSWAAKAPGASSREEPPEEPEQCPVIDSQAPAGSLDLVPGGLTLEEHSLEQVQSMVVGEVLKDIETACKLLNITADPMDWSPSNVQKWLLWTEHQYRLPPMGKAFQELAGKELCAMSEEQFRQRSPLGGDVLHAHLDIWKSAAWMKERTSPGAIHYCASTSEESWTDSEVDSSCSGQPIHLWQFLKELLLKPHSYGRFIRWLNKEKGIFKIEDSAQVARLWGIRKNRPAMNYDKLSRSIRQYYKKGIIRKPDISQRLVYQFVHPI
# In short: as §1
# ETV7 = molecular target: T10, ETV7 (Homo sapiens, UniProt Q9Y603 1-341); conditions: protein: recombinant; tags: N-terminal GST; dsDNA, one strand shown
# T10 sequence: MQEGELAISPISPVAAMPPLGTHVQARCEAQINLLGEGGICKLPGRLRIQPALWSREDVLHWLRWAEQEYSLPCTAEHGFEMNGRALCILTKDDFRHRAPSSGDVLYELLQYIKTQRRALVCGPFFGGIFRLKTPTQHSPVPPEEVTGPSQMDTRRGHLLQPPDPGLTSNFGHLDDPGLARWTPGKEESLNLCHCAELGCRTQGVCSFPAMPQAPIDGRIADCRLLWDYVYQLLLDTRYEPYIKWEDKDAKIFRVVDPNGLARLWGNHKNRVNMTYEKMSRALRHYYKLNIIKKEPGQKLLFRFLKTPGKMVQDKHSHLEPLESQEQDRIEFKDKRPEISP
# In short: as §1
# ELF5 = molecular target: T11, ELF5 (Homo sapiens, UniProt Q9UKW6-2 1-255); conditions: protein: recombinant; tags: N-terminal GST; dsDNA, one strand shown
# T11 sequence: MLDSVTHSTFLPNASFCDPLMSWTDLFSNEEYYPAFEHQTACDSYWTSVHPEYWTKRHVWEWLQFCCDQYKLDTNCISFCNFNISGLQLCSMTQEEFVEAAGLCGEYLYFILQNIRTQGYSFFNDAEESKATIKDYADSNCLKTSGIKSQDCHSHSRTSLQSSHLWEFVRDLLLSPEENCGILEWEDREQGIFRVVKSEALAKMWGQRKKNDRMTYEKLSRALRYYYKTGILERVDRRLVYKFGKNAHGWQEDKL
# In short: as §1
# ETV3 = molecular target: T12, ETV3 (Homo sapiens, UniProt P41162-2 1-143); conditions: protein: recombinant; tags: N-terminal GST; dsDNA, one strand shown
# T12 sequence: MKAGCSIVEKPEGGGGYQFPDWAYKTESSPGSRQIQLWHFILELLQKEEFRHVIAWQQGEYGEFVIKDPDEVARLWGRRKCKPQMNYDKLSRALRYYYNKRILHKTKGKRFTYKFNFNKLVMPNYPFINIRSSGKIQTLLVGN
# In short: as §1
# ETV6 = ETV6 (Homo sapiens, UniProt P41212 1-452); conditions: protein: recombinant; tags: N-terminal GST; dsDNA, one strand shown
# Sequence of ETV6 (P41212 whole entry): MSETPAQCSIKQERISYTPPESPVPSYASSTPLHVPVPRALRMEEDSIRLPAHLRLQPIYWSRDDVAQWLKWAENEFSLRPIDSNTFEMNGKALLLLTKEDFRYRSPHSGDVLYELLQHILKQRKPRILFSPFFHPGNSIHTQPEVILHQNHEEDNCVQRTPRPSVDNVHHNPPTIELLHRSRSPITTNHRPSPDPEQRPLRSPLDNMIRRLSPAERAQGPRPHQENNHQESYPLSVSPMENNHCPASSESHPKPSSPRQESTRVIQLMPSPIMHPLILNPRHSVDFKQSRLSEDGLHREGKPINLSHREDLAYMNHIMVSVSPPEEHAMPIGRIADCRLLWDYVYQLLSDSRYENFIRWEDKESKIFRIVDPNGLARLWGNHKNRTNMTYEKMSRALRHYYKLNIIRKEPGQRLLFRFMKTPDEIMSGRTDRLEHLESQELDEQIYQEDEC
# In short: as §1
sequence,measurement,setting,value
CATCCC,binding signal,FEV,"1.18 fold enrichment (6-mer frequency, TF over GST control)"
same,binding signal,ETV5,"1.31 fold enrichment (6-mer frequency, TF over GST control)"
same,binding signal,HSF1,"1.05 fold enrichment (6-mer frequency, TF over GST control)"
same,binding signal,SPIC,"1.3 fold enrichment (6-mer frequency, TF over GST control)"
same,binding signal,ELF4,"1.22 fold enrichment (6-mer frequency, TF over GST control)"
same,binding signal,ELK4,"1.22 fold enrichment (6-mer frequency, TF over GST control)"
same,binding signal,ETV2,"1.15 fold enrichment (6-mer frequency, TF over GST control)"
same,binding signal,ELF3,"1.27 fold enrichment (6-mer frequency, TF over GST control)"
same,binding signal,CRX,"1.05 fold enrichment (6-mer frequency, TF over GST control)"
same,binding signal,ETV1,"1.16 fold enrichment (6-mer frequency, TF over GST control)"
same,binding signal,ERF,"1.2 fold enrichment (6-mer frequency, TF over GST control)"
same,binding signal,ETV3L,"1.26 fold enrichment (6-mer frequency, TF over GST control)"
same,binding signal,ETS2,"1.33 fold enrichment (6-mer frequency, TF over GST control)"
same,binding signal,SPDEF,"1.47 fold enrichment (6-mer frequency, TF over GST control)"
same,binding signal,ETV7,"1.2 fold enrichment (6-mer frequency, TF over GST control)"
same,binding signal,ELF5,"1.44 fold enrichment (6-mer frequency, TF over GST control)"
same,binding signal,ETV3,"1.16 fold enrichment (6-mer frequency, TF over GST control)"
same,binding signal,ETV6,"1.24 fold enrichment (6-mer frequency, TF over GST control)"
